# Numbering of substitutions follows the chain as printed.
# Key:
# Assay in all cases: PBM; 200 nM protein, PBS
# Conditions in all cases: dsDNA, one strand shown
# NKX2-5 [1] = target: NKX2-5 (Homo sapiens, UniProt P52952 125-210, R139K)
# NKX2-6 [2] = target: T1, NKX2-6 (Homo sapiens, UniProt A6NCS4 118-204, R150C)
# T1 sequence: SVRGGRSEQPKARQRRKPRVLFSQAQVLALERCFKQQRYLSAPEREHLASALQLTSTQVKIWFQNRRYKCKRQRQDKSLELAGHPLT
# NKX2-5 [3] = target: NKX2-5 (Homo sapiens, UniProt P52952 125-210)
# MSX2 [4] = target: MSX2 (Homo sapiens, UniProt P35548 130-214, R199I)
# ALX3 [5] = target: ALX3 (Homo sapiens, UniProt O95076 139-225, N203Q)
# MSX2 [6] = target: MSX2 (Homo sapiens, UniProt P35548 130-214)
# ALX3 [7] = target: ALX3 (Homo sapiens, UniProt O95076 139-225)
# ALX3 [8] = target: ALX3 (Homo sapiens, UniProt O95076 139-225, L168Q)
# ALX3 [9] = target: ALX3 (Homo sapiens, UniProt O95076 139-225, L168V)
# MSX2 [10] = target: MSX2 (Homo sapiens, UniProt P35548 130-214, F161Y)
# ALX3 [11] = target: ALX3 (Homo sapiens, UniProt O95076 139-225, N203S)
# HOXD13 [12] = target: HOXD13 (Homo sapiens, UniProt P35453 263-343, T313R)
# HOXD13 [13] = target: HOXD13 (Homo sapiens, UniProt P35453 263-343)
# HOXD13 [14] = target: HOXD13 (Homo sapiens, UniProt P35453 263-343, T313A)
# NKX3-2 [15] = target: NKX3-2 (Homo sapiens, UniProt P78367 192-278, P234S)
# NKX3-2 [16] = target: NKX3-2 (Homo sapiens, UniProt P78367 192-278)
# NKX2-6 [17] = target: T2, NKX2-6 (Homo sapiens, UniProt A6NCS4 118-204)
# T2 sequence: T1 sequence with C33R
# NKX2-6 [18] = target: T3, NKX2-6 (Homo sapiens, UniProt A6NCS4 118-204, F151L)
# T3 sequence: T1 sequence with C33R, F34L
# ALX1 [19] = target: ALX1 (Homo sapiens, UniProt Q15699 118-204, L144V)
# ALX1 [20] = target: ALX1 (Homo sapiens, UniProt Q15699 118-204, L144R)
# ALX1 [21] = target: ALX1 (Homo sapiens, UniProt Q15699 118-204)
# PITX2 = PITX2 (Homo sapiens, UniProt Q99697 72-157)
# Chain of NKX3-2 (Homo sapiens, UniProt P78367 192-278) (P78367 192-278): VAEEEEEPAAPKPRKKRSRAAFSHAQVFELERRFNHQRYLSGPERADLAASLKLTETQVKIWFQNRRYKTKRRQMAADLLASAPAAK
# Chain of NKX3-2 (Homo sapiens, UniProt P78367 192-278, P234S) (P78367 192-278 P234S): as the sequence (P78367 192-278) above, with P43S counted along it
# Chain of NKX2-5 (Homo sapiens, UniProt P52952 125-210) (P52952 125-210): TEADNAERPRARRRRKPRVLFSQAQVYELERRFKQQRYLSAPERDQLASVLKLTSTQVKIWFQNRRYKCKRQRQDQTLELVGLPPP
# Chain of NKX2-5 (Homo sapiens, UniProt P52952 125-210, R139K) (P52952 125-210 R139K): as the sequence (P52952 125-210) above, with R15K counted along it
# Chain of HOXD13 (Homo sapiens, UniProt P35453 263-343) (P35453 263-343): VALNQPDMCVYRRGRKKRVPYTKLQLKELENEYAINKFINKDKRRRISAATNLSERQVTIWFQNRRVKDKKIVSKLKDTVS
# Chain of ALX3 (Homo sapiens, UniProt O95076 139-225, N203Q) (O95076 139-225 N203Q): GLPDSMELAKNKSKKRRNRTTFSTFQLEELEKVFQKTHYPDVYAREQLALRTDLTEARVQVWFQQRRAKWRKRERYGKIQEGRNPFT
# Chain of ALX3 (Homo sapiens, UniProt O95076 139-225, L168Q) (O95076 139-225 L168Q): as the sequence (O95076 139-225 N203Q) above, with L30Q, Q65N counted along it
# Chain of ALX3 (Homo sapiens, UniProt O95076 139-225, N203S) (O95076 139-225 N203S): as the sequence (O95076 139-225 N203Q) above, with Q65S counted along it
# Chain of ALX3 (Homo sapiens, UniProt O95076 139-225) (O95076 139-225): as the sequence (O95076 139-225 N203Q) above, with Q65N counted along it
# Chain of HOXD13 (Homo sapiens, UniProt P35453 263-343, T313R) (P35453 263-343 T313R): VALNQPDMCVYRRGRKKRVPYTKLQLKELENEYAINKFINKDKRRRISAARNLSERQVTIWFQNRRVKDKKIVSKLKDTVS
# Chain of ALX3 (Homo sapiens, UniProt O95076 139-225, L168V) (O95076 139-225 L168V): as the sequence (O95076 139-225 N203Q) above, with L30V, Q65N counted along it
# Chain of HOXD13 (Homo sapiens, UniProt P35453 263-343, T313A) (P35453 263-343 T313A): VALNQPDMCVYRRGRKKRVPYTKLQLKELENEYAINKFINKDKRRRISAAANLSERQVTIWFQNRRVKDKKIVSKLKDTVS
# Chain of ALX1 (Homo sapiens, UniProt Q15699 118-204, L144R) (Q15699 118-204 L144R): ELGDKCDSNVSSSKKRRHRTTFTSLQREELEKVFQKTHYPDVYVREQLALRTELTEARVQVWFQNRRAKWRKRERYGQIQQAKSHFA
# Chain of MSX2 (Homo sapiens, UniProt P35548 130-214, R199I) (P35548 130-214 R199I): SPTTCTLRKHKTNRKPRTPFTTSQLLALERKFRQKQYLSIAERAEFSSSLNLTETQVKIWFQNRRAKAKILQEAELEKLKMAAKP
# Chain of ALX1 (Homo sapiens, UniProt Q15699 118-204, L144V) (Q15699 118-204 L144V): as the sequence (Q15699 118-204 L144R) above, with R27V counted along it
# Chain of MSX2 (Homo sapiens, UniProt P35548 130-214) (P35548 130-214): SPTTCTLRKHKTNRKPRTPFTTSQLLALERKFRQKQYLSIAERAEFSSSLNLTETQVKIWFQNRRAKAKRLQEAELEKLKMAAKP
# Chain of ALX1 (Homo sapiens, UniProt Q15699 118-204) (Q15699 118-204): as the sequence (Q15699 118-204 L144R) above, with R27L counted along it
# Chain of MSX2 (Homo sapiens, UniProt P35548 130-214, F161Y) (P35548 130-214 F161Y): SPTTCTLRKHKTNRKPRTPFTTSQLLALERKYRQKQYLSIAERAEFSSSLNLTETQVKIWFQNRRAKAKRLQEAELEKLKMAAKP
sequence,measurement,setting,value
CCACGGCG,binding signal,NKX2-5 [1],"8.49 upbm affinity estimate (log intensity, higher = more binding, comparable within an allelic series)"
same,binding signal,NKX2-6 [2],"9.16 upbm affinity estimate (log intensity, higher = more binding, comparable within an allelic series)"
same,binding signal,NKX2-5 [3],"8.47 upbm affinity estimate (log intensity, higher = more binding, comparable within an allelic series)"
CCGACGCA,binding signal,NKX2-5 [1],"8.78 upbm affinity estimate (log intensity, higher = more binding, comparable within an allelic series)"
same,binding signal,MSX2 [4],"9.38 upbm affinity estimate (log intensity, higher = more binding, comparable within an allelic series)"
same,binding signal,ALX3 [5],"7.72 upbm affinity estimate (log intensity, higher = more binding, comparable within an allelic series)"
same,binding signal,MSX2 [6],"9.17 upbm affinity estimate (log intensity, higher = more binding, comparable within an allelic series)"
same,binding signal,ALX3 [7],"7.54 upbm affinity estimate (log intensity, higher = more binding, comparable within an allelic series)"
same,binding signal,ALX3 [8],"7.69 upbm affinity estimate (log intensity, higher = more binding, comparable within an allelic series)"
same,binding signal,ALX3 [9],"7.71 upbm affinity estimate (log intensity, higher = more binding, comparable within an allelic series)"
same,binding signal,MSX2 [10],"9.25 upbm affinity estimate (log intensity, higher = more binding, comparable within an allelic series)"
same,binding signal,ALX3 [11],"7.75 upbm affinity estimate (log intensity, higher = more binding, comparable within an allelic series)"
same,binding signal,NKX2-5 [3],"8.7 upbm affinity estimate (log intensity, higher = more binding, comparable within an allelic series)"
CAGGTCGC,binding signal,NKX2-5 [1],"9.22 upbm affinity estimate (log intensity, higher = more binding, comparable within an allelic series)"
same,binding signal,HOXD13 [12],"9.62 upbm affinity estimate (log intensity, higher = more binding, comparable within an allelic series)"
same,binding signal,HOXD13 [13],"9.82 upbm affinity estimate (log intensity, higher = more binding, comparable within an allelic series)"
same,binding signal,HOXD13 [14],"9.97 upbm affinity estimate (log intensity, higher = more binding, comparable within an allelic series)"
same,binding signal,NKX2-5 [3],"9.21 upbm affinity estimate (log intensity, higher = more binding, comparable within an allelic series)"
AAGTGGCG,binding signal,NKX2-5 [1],"12.2 upbm affinity estimate (log intensity, higher = more binding, comparable within an allelic series)"
same,binding signal,NKX2-6 [2],"11.6 upbm affinity estimate (log intensity, higher = more binding, comparable within an allelic series)"
same,binding signal,NKX3-2 [15],"12.7 upbm affinity estimate (log intensity, higher = more binding, comparable within an allelic series)"
same,binding signal,NKX2-5 [3],"12.2 upbm affinity estimate (log intensity, higher = more binding, comparable within an allelic series)"
same,binding signal,NKX3-2 [16],"12.8 upbm affinity estimate (log intensity, higher = more binding, comparable within an allelic series)"
CAAGTGGG,binding signal,NKX2-5 [1],"12.3 upbm affinity estimate (log intensity, higher = more binding, comparable within an allelic series)"
same,binding signal,NKX2-6 [2],"11.7 upbm affinity estimate (log intensity, higher = more binding, comparable within an allelic series)"
same,binding signal,NKX2-5 [3],"12.3 upbm affinity estimate (log intensity, higher = more binding, comparable within an allelic series)"
AAGTGGGT,binding signal,NKX2-5 [1],"12.4 upbm affinity estimate (log intensity, higher = more binding, comparable within an allelic series)"
same,binding signal,NKX2-6 [2],"11.6 upbm affinity estimate (log intensity, higher = more binding, comparable within an allelic series)"
same,binding signal,NKX2-6 [17],"13.5 upbm affinity estimate (log intensity, higher = more binding, comparable within an allelic series)"
same,binding signal,NKX2-6 [18],"10.5 upbm affinity estimate (log intensity, higher = more binding, comparable within an allelic series)"
same,binding signal,NKX3-2 [15],"12.7 upbm affinity estimate (log intensity, higher = more binding, comparable within an allelic series)"
same,binding signal,NKX2-5 [3],"12.3 upbm affinity estimate (log intensity, higher = more binding, comparable within an allelic series)"
same,binding signal,NKX3-2 [16],"12.8 upbm affinity estimate (log intensity, higher = more binding, comparable within an allelic series)"
ACACTTAG,binding signal,NKX2-5 [1],"12.6 upbm affinity estimate (log intensity, higher = more binding, comparable within an allelic series)"
same,binding signal,NKX2-6 [2],"11.7 upbm affinity estimate (log intensity, higher = more binding, comparable within an allelic series)"
same,binding signal,NKX2-6 [17],"13.5 upbm affinity estimate (log intensity, higher = more binding, comparable within an allelic series)"
same,binding signal,NKX2-6 [18],"11 upbm affinity estimate (log intensity, higher = more binding, comparable within an allelic series)"
same,binding signal,NKX3-2 [15],"12.8 upbm affinity estimate (log intensity, higher = more binding, comparable within an allelic series)"
same,binding signal,NKX2-5 [3],"12.5 upbm affinity estimate (log intensity, higher = more binding, comparable within an allelic series)"
same,binding signal,NKX3-2 [16],"12.8 upbm affinity estimate (log intensity, higher = more binding, comparable within an allelic series)"
CAGCGTCC,binding signal,NKX2-5 [1],"8.7 upbm affinity estimate (log intensity, higher = more binding, comparable within an allelic series)"
same,binding signal,NKX2-6 [2],"9.46 upbm affinity estimate (log intensity, higher = more binding, comparable within an allelic series)"
same,binding signal,NKX2-5 [3],"8.65 upbm affinity estimate (log intensity, higher = more binding, comparable within an allelic series)"
CACTTAGG,binding signal,NKX2-5 [1],"12.6 upbm affinity estimate (log intensity, higher = more binding, comparable within an allelic series)"
same,binding signal,NKX2-6 [2],"11.7 upbm affinity estimate (log intensity, higher = more binding, comparable within an allelic series)"
same,binding signal,NKX2-6 [17],"13.5 upbm affinity estimate (log intensity, higher = more binding, comparable within an allelic series)"
same,binding signal,NKX2-6 [18],"10.8 upbm affinity estimate (log intensity, higher = more binding, comparable within an allelic series)"
same,binding signal,NKX3-2 [15],"12.9 upbm affinity estimate (log intensity, higher = more binding, comparable within an allelic series)"
same,binding signal,NKX2-5 [3],"12.5 upbm affinity estimate (log intensity, higher = more binding, comparable within an allelic series)"
same,binding signal,NKX3-2 [16],"13 upbm affinity estimate (log intensity, higher = more binding, comparable within an allelic series)"
CGTTCCGC,binding signal,NKX2-5 [1],"8.99 upbm affinity estimate (log intensity, higher = more binding, comparable within an allelic series)"
same,binding signal,NKX2-6 [17],"9.44 upbm affinity estimate (log intensity, higher = more binding, comparable within an allelic series)"
same,binding signal,NKX2-6 [18],"9.27 upbm affinity estimate (log intensity, higher = more binding, comparable within an allelic series)"
same,binding signal,NKX2-5 [3],"8.75 upbm affinity estimate (log intensity, higher = more binding, comparable within an allelic series)"
CCAGCAGG,binding signal,NKX2-5 [1],"8.6 upbm affinity estimate (log intensity, higher = more binding, comparable within an allelic series)"
same,binding signal,ALX1 [19],"6.58 upbm affinity estimate (log intensity, higher = more binding, comparable within an allelic series)"
same,binding signal,ALX1 [20],"6.51 upbm affinity estimate (log intensity, higher = more binding, comparable within an allelic series)"
same,binding signal,ALX1 [21],"6.53 upbm affinity estimate (log intensity, higher = more binding, comparable within an allelic series)"
same,binding signal,NKX2-5 [3],"8.77 upbm affinity estimate (log intensity, higher = more binding, comparable within an allelic series)"
CGACCTCG,binding signal,NKX2-5 [1],"9.01 upbm affinity estimate (log intensity, higher = more binding, comparable within an allelic series)"
same,binding signal,ALX3 [5],"7.77 upbm affinity estimate (log intensity, higher = more binding, comparable within an allelic series)"
same,binding signal,ALX3 [7],"7.62 upbm affinity estimate (log intensity, higher = more binding, comparable within an allelic series)"
same,binding signal,ALX3 [8],"7.78 upbm affinity estimate (log intensity, higher = more binding, comparable within an allelic series)"
same,binding signal,ALX3 [9],"7.74 upbm affinity estimate (log intensity, higher = more binding, comparable within an allelic series)"
same,binding signal,ALX3 [11],"7.75 upbm affinity estimate (log intensity, higher = more binding, comparable within an allelic series)"
same,binding signal,NKX2-5 [3],"9.16 upbm affinity estimate (log intensity, higher = more binding, comparable within an allelic series)"
CGGTGGAG,binding signal,NKX2-5 [1],"8.95 upbm affinity estimate (log intensity, higher = more binding, comparable within an allelic series)"
same,binding signal,HOXD13 [12],"9.59 upbm affinity estimate (log intensity, higher = more binding, comparable within an allelic series)"
same,binding signal,PITX2,"8.06 upbm affinity estimate (log intensity, higher = more binding, comparable within an allelic series)"
same,binding signal,HOXD13 [13],"9.6 upbm affinity estimate (log intensity, higher = more binding, comparable within an allelic series)"
same,binding signal,HOXD13 [14],"9.64 upbm affinity estimate (log intensity, higher = more binding, comparable within an allelic series)"
same,binding signal,NKX2-5 [3],"9.08 upbm affinity estimate (log intensity, higher = more binding, comparable within an allelic series)"

# Source: publication PMC11006913
